Where “and” joins values, the source holds several entries; their conditions need not be identical. Equal entries are not always repeated. Inconclusive results are not listed. Entries that show only a call come without a potency. A structure can be active in one record and inactive in another. Calls of active or inactive are those of the source. Unless noted, calls follow the shape of the dose curve; as a rule, active = well fitted curve in the direction sought with a large enough effect in the repeat runs; inconclusive = weak or mixed curves; inactive = no such curve, though single readings can be large; an effect the other way counts as inactive or inconclusive.
Tests used:
[1] = qHTS assay for small molecule agonists of the p53 signaling pathway (AID 651631; calls by dose curve; also: nearly all actives have a fitted effect of over 15% in size; also: potency is read from the fitted curve at half-maximal effect)
In short: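 HCT-116 cells carrying a stable p53 response element–beta-lactamase reporter were plated, rested 5 h at 37 °C, then exposed to compound in DMSO for 16 h at 37 °C; reporter activity was read as FRET substrate fluorescence after 2 h at room temperature.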

[2] = qHTS assay for small molecules that induce genotoxicity in human embryonic kidney cells expressing luciferase-tagged ATAD5 (AID 651632); also: nearly all actives have a fitted effect of over 15% in size
In short: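 Concentration-response screen for ATAD5 upregulation in HEK293T luciferase reporter cells; 16 hr treatment at 37C, then luminescence after 30 min with Amplite at room temperature.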

[3] = qHTS assay for small molecule agonists of the p53 signaling pathway - cell viability (AID 651633; calls by dose curve; also: nearly all actives have a fitted effect of over 30% in size; also: potency is read from the fitted curve at half-maximal effect; as to activity change, negative = cytotoxicity: series mostly up to about 83 µM)
In short: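 p53RE-bla cells, seeded at 4,000 per well and rested 5 h at 37 C/5% CO2, received compounds in DMSO for 16 h at 37 C. CellTiter-Glo was then added, and luminescence was read after 30 min at room temperature to gauge cytotoxicity.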

[4] = qHTS assay for small molecules that induce genotoxicity in human embryonic kidney cells expressing luciferase-tagged ATAD5 - cell viability (AID 651634; calls by dose curve; also: nearly all actives have a fitted effect of over 25% in size)
In short: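 15.5 hr compound or vehicle exposure of HEK293T cells expressing luciferase-tagged ATAD5 at 37C; live-cell protease activity is read by fluorescence after 30 min of CellTiter-Fluor.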

[5] = qHTS assay for small molecule disruptors of the mitochondrial membrane potential - cell viability (AID 720634; calls by dose curve;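 also: human HepG2 liver cancer cells; series mostly up to about 83 µM; nearly all actives have a fitted effect of over 20% in size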)
In short: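 In this qHTS format, HepG2 cells plated overnight were pinned with compound, incubated 1 hr, and assayed for ATP luminescence with CellTiter-Glo after m-MPI dye addition.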

[6] = qHTS assay for small molecule disruptors of the mitochondrial membrane potential (AID 720635)
In short: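 HepG2 cells (2,000/well) attached overnight at 37C, then took compound for 1 hr at 37C, 5% CO2. Mito-MPS dye was added for 30 min; fluorescence was read at 490/535 nm (monomers) and 540/590 nm (aggregates).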

[7] = qHTS assay to test for compound auto fluorescence at 590 nm (red) in HepG2 cells (AID 720674)
In short: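 Intrinsic compound fluorescence in the red window (Ex/Em 540/590 nm) is measured in attached HepG2 cells exposed for 1 hr, DMSO vehicle as baseline, benchmarked to Rose Bengal sodium.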

[8] = qHTS assay to test for compound auto fluorescence at 535 nm (green) in HepG2 cells (AID 720675)
[9] = qHTS assay to test for compound auto fluorescence at 590 nm (red) in HEK293 cells (AID 720679)
In short: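 Red-channel autofluorescence (Ex/Em 540/590 nm; Rose Bengal sodium reference) was measured after overnight 37C, 5% CO2 exposure of attached HEK293 cells, 2,000 per well in medium with 10% dialyzed FBS.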

[10] = qHTS assay to test for compound auto fluorescence at 535 nm (green) in HEK293 cells (AID 720680)
[11] = qHTS assay to test for compound auto fluorescence at 460 nm (blue) in HEK293 cell free culture (AID 720681)
In short: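 Test compounds were pinned into cell-free culture medium (DMEM with 10% FBS) and fluorescence was read directly at Ex/Em 405/460 nm. Signals were expressed as fluorescence equivalents of triamterene, with DMSO vehicle as control.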

[12] = qHTS assay to test for compound auto fluorescence at 535 nm (green) in HEK293 cell free culture (AID 720682)
In short: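 Read-out: 485/535 nm fluorescence intensity, calibrated against fluorescein. Medium only (DMEM + 10% FBS, no cells); test compound or DMSO vehicle added by pintool before plate reading.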

[13] = qHTS assay to test for compound auto fluorescence at 590 nm (red) in HEK293 cell free culture (AID 720683)
In short: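 Tox21 10K library compounds were pinned into cell-free DMEM with 10% FBS and fluorescence was read at excitation 540 nm. Activity is expressed as Rose Bengal sodium equivalency.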

[14] = qHTS assay to test for compound auto fluorescence at 460 nm (blue) in HepG2 cell free culture (AID 720685)
In short: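 Cell-free plates of MEM plus 10% FBS received 23 nL compound or DMSO vehicle; blue-channel (405/460 nm) intensity scored against triamterene as reference fluorophore.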

[15] = qHTS assay to test for compound auto fluorescence at 535 nm (green) in HepG2 cell free culture (AID 720686)
[16] = qHTS assay to test for compound auto fluorescence at 460 nm (blue) in HepG2 cells (AID 720687)
In short: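 Cells (2,000/well in MEM with 10% FBS) attached overnight at 37 C, then were exposed to compound or DMSO for 1 hr at 37 C, 5% CO2. Fluorescence read at Ex/Em 405/460 nm, expressed as triamterene-equivalent signal.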

[17] = biological target: Glucocorticoid receptor (Homo sapiens) (UniProt P04150); assay: qHTS assay to identify small molecule agonists of the glucocorticoid receptor (GR) signaling pathway (AID 720691; active = well fitted activation curve with a large enough effect in the signal ratio in the repeat runs, not every such curve was filed as active; the % refers to the signal ratio)
Sequence of Glucocorticoid receptor (Homo sapiens) (P04150 whole entry, looked up): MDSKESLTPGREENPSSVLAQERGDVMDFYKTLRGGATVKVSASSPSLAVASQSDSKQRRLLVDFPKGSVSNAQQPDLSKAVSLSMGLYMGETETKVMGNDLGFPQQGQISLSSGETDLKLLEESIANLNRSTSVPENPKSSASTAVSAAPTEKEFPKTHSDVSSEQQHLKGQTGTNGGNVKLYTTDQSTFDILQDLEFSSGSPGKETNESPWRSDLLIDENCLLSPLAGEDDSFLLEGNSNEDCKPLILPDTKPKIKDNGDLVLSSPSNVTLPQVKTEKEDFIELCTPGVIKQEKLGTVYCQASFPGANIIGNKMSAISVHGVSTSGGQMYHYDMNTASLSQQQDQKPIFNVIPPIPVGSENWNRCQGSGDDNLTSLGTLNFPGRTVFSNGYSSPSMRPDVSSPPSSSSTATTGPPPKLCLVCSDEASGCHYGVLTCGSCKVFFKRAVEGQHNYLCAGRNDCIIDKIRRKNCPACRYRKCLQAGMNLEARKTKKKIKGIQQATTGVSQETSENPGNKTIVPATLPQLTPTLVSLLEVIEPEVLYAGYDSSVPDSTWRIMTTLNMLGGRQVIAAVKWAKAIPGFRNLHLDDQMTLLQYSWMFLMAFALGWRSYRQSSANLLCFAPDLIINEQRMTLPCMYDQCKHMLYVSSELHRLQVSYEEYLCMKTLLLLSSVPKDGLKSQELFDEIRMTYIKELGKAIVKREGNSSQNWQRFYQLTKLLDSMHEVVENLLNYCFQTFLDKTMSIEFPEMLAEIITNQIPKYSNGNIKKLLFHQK
In short: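 Measures GR pathway activation through a GRE-beta-lactamase reporter stably integrated in HeLa cells, with 18 h compound treatment at 37 C and fluorescence detection using a FRET substrate.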

[18] = qHTS assay to test for compound auto fluorescence at 460 nm (blue) in HEK293 cells (AID 720678)
In short: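 Blue-channel (Ex/Em 405/460 nm) intensity measured in HEK293 cultures after overnight compound exposure at 37C; signal expressed relative to triamterene. Cells plated 2,000 per well in 10% dialyzed FBS medium and allowed 4-5 hr to attach.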

[19] = qHTS assay to test for compound auto fluorescence at 590 nm (red) in HepG2 cell free culture (AID 720684)
In short: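 Readout: intrinsic compound fluorescence at 590 nm emission after 540 nm excitation, scaled to Rose Bengal sodium. Matrix was cell-free MEM with 10% FBS; DMSO vehicle wells served as control.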

[20] = biological target: Glucocorticoid receptor (Homo sapiens) (UniProt P04150); assay: qHTS assay to identify small molecule antagonists of the glucocorticoid receptor (GR) signaling pathway (AID 720692; active = well fitted inhibition curve with a large enough effect in the signal ratio in the repeat runs, not every such curve was filed as active; the % refers to the signal ratio)
In short: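 Tox21 10K library screened in concentration-response for blockade of dexamethasone (5 nM final)-induced GRE-bla reporter activity in HeLa cells; 18 h treatment, fluorescence read.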

For `CN(C)Cc1ccccc1O`, the Potency [1] was “inactive”, the Potency [2] was “inactive” and the Potency [3] was “inactive”. The Potency [4] was “inactive”, the Potency [5] was “inactive” and the Potency [6] was “inactive”. The Potency [7] was “inactive”, the Potency [8] was “inactive” and the Potency [9] was “inactive”. The Potency [10] was “inactive”, the Potency [11] was “inactive” and the Potency [12] was “inactive”. For the same compound, the Potency [13] was “inactive”, the Potency [14] was “inactive” and the Potency [15] was “inactive”. For the same compound, the Potency [16] was “inactive” and the Potency [17] was “inactive”.

For `O=C(O)O`, the activation [1] was -6.09% [at 8.3 µM] (inactive), the activation [2] was 4.66% [at 8.08 µM] (inactive) and the activity change, negative = cytotoxicity [3] was 14.5% [at 8.08 µM] (inactive). For the same compound, the activity, negative = cytotoxicity [4] was 16.8% [at 8.08 µM] (inactive), the activity change, negative = cytotoxicity [5] was 7.92% [at 8.08 µM] (inactive) and the ratio activity, negative = MMP loss [6] was 7.15% [at 8.08 µM] (inactive). The fluorescence, relative to Rose Bengal [7] was -0.453% [at 3.72 µM] (inactive), the fluorescence, % of fluorescein control [8] was -0.0364% [at 3.72 µM] (inactive) and the fluorescence, % of triamterene [18] was -0.0075% [at 3.72 µM] (inactive). For the same compound, the fluorescence, % of fluorescent control [9] was 0.462% [at 3.72 µM] (inactive), the fluorescence, % of fluorescein [10] was -0.0067% [at 3.72 µM] (inactive) and the fluorescence, % of fluorescent control [11] was 0.0957% [at 3.72 µM] (inactive). For the same compound, the activity change [12] was -0.0576% [at 3.72 µM, stronger effect = higher value] (inactive), the fluorescence, % of fluorescent control [13] was -0.0236% [at 3.72 µM] (inactive) and the fluorescence, % of Rose Bengal [19] was 0.0094% [at 3.72 µM] (inactive). The fluorescence, % of fluorescent control [14] was 0.0077% [at 3.72 µM] (inactive), the fluorescence, % of fluorescein control [15] was 0.0195% [at 3.72 µM] (inactive) and the fluorescence, % of fluorescent control [16] was -0.0691% [at 3.72 µM] (inactive). The activation [17] was -0.133% [at 6.9 µM] (inactive) and the activity change, negative = inhibition [20] was -1.88% [at 7.04 µM] (inactive).

In the case of `CCN1C(=O)c2ccccc2C1Nc1ccc(OCCN2CCCCC2)cc1` (stereo unspecified), the Potency [1] is reported as “inactive”, the Potency [2] is reported as “inactive” and the Potency [3] is reported as “inactive”. For the same compound, the Potency [4] was “inactive”, the Potency [5] was “inactive” and the Potency [6] was “inactive”. For the same compound, the Potency [7] was “inactive”, the Potency [8] was “inactive” and the Potency [18] was “inactive”. The Potency [9] was “inactive”, the Potency [10] was “inactive” and the Potency [11] was “inactive”. For the same compound, the Potency [12] was “inactive”, the Potency [19] was “inactive” and the Potency [14] was “inactive”. The Potency [15] was “inactive”, the Potency [16] was “inactive” and the Potency [17] was “inactive”. For the same compound, the Potency [20] was “inactive”.

With `COc1cc(C)ccc1O` the Potency [1] was “inactive”, the Potency [2] was “inactive” and the Potency [3] was “inactive”. The Potency [4] was “inactive”, the Potency [5] was “inactive” and the Potency [6] was “inactive”. For the same compound, the Potency [7] was “inactive”, the Potency [8] was “inactive” and the Potency [18] was “inactive”. For the same compound, the Potency [9] was “inactive”, the Potency [10] was “inactive” and the Potency [11] was “inactive”. The Potency [12] was “inactive”, the Potency [13] was “inactive” and the Potency [14] was “inactive”. The Potency [15] was “inactive”, the Potency [16] was “inactive” and the Potency [17] was “inactive”.

In the case of `CC(CCc1ccccc1)NCC(O)c1ccc(O)c(C(N)=O)c1` (stereo unspecified), the Potency [1] is reported as “inactive”, the Potency [2] is reported as “inactive” and the Potency [3] is reported as “inactive”. For the same compound, the Potency [4] was “inactive”, the Potency [5] was “inactive” and the Potency [6] was “inactive”. For the same compound, the Potency [7] was “inactive”, the Potency [8] was “inactive” and the Potency [9] was “inactive”. The Potency [10] was “inactive”, the Potency [11] was “inactive” and the Potency [12] was “inactive”. The Potency [13] was “inactive”, the Potency [19] was “inactive” and the Potency [14] was “inactive”. The Potency [16] was “inactive” and the Potency [17] was “inactive”.

In the case of `Nc1nc2c(ncn2COCCO)c(=O)[nH]1`, the Potency [1] is reported as “inactive”, the Potency [2] is reported as “inactive” and the Potency [3] is reported as “inactive”. The Potency [4] was “inactive”, the Potency [5] was “inactive” and the Potency [6] was “inactive”. For the same compound, the fluorescence, relative to Rose Bengal [7] was 2e-05% [at 18.6 µM] (inactive), the fluorescence, % of fluorescein control [8] was 0.0011% [at 18.6 µM] (inactive) and the fluorescence, % of triamterene [18] was -0.0369% [at 18.6 µM] (inactive). For the same compound, the fluorescence, % of fluorescent control [9] was -0.073% [at 18.6 µM] (inactive), the fluorescence, % of fluorescein [10] was 0.029% [at 18.6 µM] (inactive) and the fluorescence, % of fluorescent control [11] was 0.0219% [at 18.6 µM] (inactive). The activity change [12] was -0.0229% [at 18.6 µM, stronger effect = higher value] (inactive), the fluorescence, % of fluorescent control [13] was 0.0201% [at 18.6 µM] (inactive) and the fluorescence, % of fluorescent control [14] was 0.0242% [at 18.6 µM] (inactive). For the same compound, the fluorescence, % of fluorescent control [16] was 0.176% [at 18.6 µM] (inactive), the Potency [17] was “inactive” and the Potency [20] was “inactive”.

With `CCCCC/C=C\C/C=C\CCCCCCCC(=O)O` the Potency [1] was “inactive and 68.6 µM (active)”, the Potency [2] was “inactive” and the Potency [3] was “inactive and 54.5 µM (active)”. For the same compound, the Potency [4] was “inactive”, the Potency [5] was “inactive” and the Potency [6] was “inactive”. The Potency [7] was “inactive”, the Potency [8] was “inactive” and the Potency [9] was “inactive”. The Potency [10] was “inactive”, the Potency [11] was “inactive” and the Potency [12] was “inactive”. The Potency [13] was “inactive”, the Potency [19] was “inactive” and the Potency [14] was “inactive”. The Potency [15] was “inactive” and the Potency [16] was “inactive”.
